# Pf Dd2 growth: qHTS Primary assay for Inhibitors of Plasmodium falciparum Dd2 growth in vitro. actives 4.3% (n = 120,000). P. falciparum Dd2 growth, SYBR Green, 72 h. Potency, µM (series often up to 28.9 µM), for inactives: at the highest dose activity, negative = inhibition, actives largely listed as inhibitors; active means well fitted inhibition curve with a large enough effect;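 further: plate controls were DMSO vehicle for no effect and reference drug for full effect; nearly all actives have a fitted effect of over 65% in size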
#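 Infected erythrocytes (Dd2, 0.3% parasitemia, 2.5% hematocrit final) are added to compound in RPMI-1640/Albumax II medium, grown 72 h at 37C in low oxygen, then lysed with saponin/Triton-X containing SYBR Green and read by fluorescence.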
# * = called active by the depositor; i = inactive; [ ] = remark or other dose. The full list was thinned out, with hits kept by preference. Potency means the concentration at half of the fitted maximal effect.
SMILES,Pf Dd2 growth
O=C(NC1CCCCC1)[C@@H]1C[C@@H](O)CN1C1CCN(C(=O)c2ccco2)CC1,-7%
CN(Cc1cccc2cnccc12)C(=O)c1cc(COc2ccccc2F)[nH]n1,i
Cc1cc(Nc2ccc(F)cc2F)nc(-n2nc(C)cc2C)n1,-23%
CCN1CCN(c2nc3c(s2)CN(C(=O)COC)CC3)CC1,i
CC(=O)N1C[C@@H]2OCC(=O)N(C)[C@@H]2C1,1%[76.6 µM]
CCCCNC(=O)c1c(C)oc2ncn(CC(C)C)c(=O)c12,i
CCc1nc(CN2CCCC(CO)(CC3CC3)C2)cs1 (stereo not given),13µM*
O=C1NC(=NC2CCCC2)C2(CCCN(Cc3cccnc3)C2)N1c1cccnc1 (stereo not given),7%
CC(C)c1ccc(CC(=O)N2CCCc3ncc(C(=O)NCCCn4ccnc4)cc32)cc1,-5%
O=C1Nc2ccccc2CC12CCCN2Cc1ccc(Cl)cc1 (stereo not given),6%
O=C(c1cccnc1)N1CCCCC1c1noc(COc2ccc(F)cc2)n1 (stereo not given),i
COc1cccc(C(=O)N2CCC(C(=O)N3CCc4nc[nH]c4C3)CC2)c1,4%
CCOC(=O)c1cnc(N2CCN(c3ccc(OC)cc3)CC2)c2ccccc12,12%
CCC1CCCCN1CCCNC(=O)c1ccc2c(c1)N(Cc1ccc(Cl)cc1)C(=O)c1ccccc1S2(=O)=O (stereo not given),4µM*
O=C1CO[C@H]2CN(Cc3ncc[nH]3)C[C@H]2N1Cc1ccccc1,i
OC[C@@H](O)CNc1nccc(C2(c3ccccc3Cl)CCNCC2)n1,25%
O=C(CCN1CCCCO1)NC1CCCc2nc(-c3ccccc3)ncc21 (stereo not given),-2%
CCc1ccc(C(=O)N2CC(c3nnc(-c4ccncc4)o3)C3(CCOCC3)C2)cc1 (stereo not given),-2%
CC1(C)CNC(=O)c2nc(C3(CN4CCCC4)CC3)[nH]c2C1,-2%
O=C(/C=C/c1cn(CC(O)CN2CCCCCC2)c2ccccc12)c1ccc(Br)cc1 (stereo not given),10µM*
C[S+](=O)([O-])NC1CCN(c2nc3ncccc3o2)CC1,-3%[44.1 µM]
CNC(=O)CCn1ncc2cc(OCc3ccccc3-c3ccccc3COC)ccc21,4µM*
Nc1nc(C2CC(NC(=O)Cc3ccc4c(c3)OCO4)C2)cc(=O)[nH]1 (stereo not given),-9%
CC(C)CN(CC(C)C)CC(O)Cn1cc(/C=C/C(=O)c2ccccc2)c2ccccc21 (stereo not given),2.5µM*
NC(=O)[C@@H](Cc1c[nH]c2ccccc12)NC(=O)[C@@H]1C[C@@H](NS(=O)(=O)c2cccs2)CCN1C(=O)CSCC(=O)O,-3%
SMILES,Pf Dd2 growth
N#Cc1cccc(NC(=O)CN2C(=O)NC3(CCOCC3)C2=O)c1,96%
CC(C)NC(=O)NCc1nnc2n1C(C(=O)NCc1ccc(F)cc1)CC2 (stereo not given),26%
Cc1cccc(C(=O)N2CCC(n3cnnc3C3CC3)CC2)c1,8%
O=S(=O)(NC1CCc2nnc(C3CC3)n2CC1)c1cccnc1 (stereo not given),32%
CCCNC(=O)N1CCC(O)(c2csc(CN3CCc4ccccc4C3)n2)CC1,i
Cc1cc(C)cc(N2C(=O)CSC23C(=O)N(CC(=O)Nc2ccc(F)cc2F)c2ccccc23)c1 (stereo not given),10µM*
O=C(c1cccc2[nH]ccc12)N1CCCN(c2cc(-c3ccc(Cl)cc3)[nH]n2)CC1,-2%
COc1ccc(NC(=O)Cn2cccc2-c2nc(-c3ccccc3)no2)cc1,3.2µM*
CCOC(=O)c1cn(C2CN(S(=O)(=O)c3cccc(Cl)c3)C2)nn1,-29%
CCOC(=O)c1c(NC(=O)COc2ccc(Br)cc2)sc(C(C)=O)c1C,i
O=C(NCC1(c2ccccc2F)CCCC1)C1CCN(C(=O)C2CC2)CC1,-7%
COC(=O)C1=C(C)N=C2SC=C(CC(=O)NCCc3cccs3)N2C1c1cccc(OC)c1 (stereo not given),i
O=C(c1cccc(Cl)c1)N1CC(CNc2cccnc2)C2(C1)CN(c1ccccc1)C2 (stereo not given),13µM*
Cc1cc(-n2c(SCc3ccccc3F)nc3[nH]ncc3c2=O)ccc1Cl,-27%
COc1ccc(Nc2nnc(-c3ccc(C)c(S(=O)(=O)N4CCN(C)CC4)c3)c3ccccc23)cc1,8.9µM*
CCOc1ccc(C2c3[nH]c4ccccc4c3CCN2C(=O)Cc2cccc(OCC)c2OCC)cc1 (stereo not given),11µM*
O=C(Cn1c(=O)n(-c2ccccc2)c(=O)c2c3c(sc21)CCCC3)Nc1ccc(F)cc1,19%
CC(C)NC(=O)N[C@H]1C[C@@H](Cc2cc(CN3CCN(c4ccccc4)CC3)on2)C1(C)C,10µM*
O=C1NCCCCCCN(C(=O)c2ccsc2)[C@H]2CCCC[C@@H]12,11%
C[C@H]1CCCN1C(=O)c1nnc(COc2ccc3cccnc3c2)n1-c1cccnc1,-25%[44.1 µM]
CCCNc1ncc(CN2CCC(Cc3nn(C)c(=O)n3CC)CC2)cn1,-6%
COc1ccc2c(CNCc3ccco3)c(C(=O)O)n(Cc3ccccc3)c2c1,-8%
Cc1cccc(C(=O)N2C(C(=O)NCc3ccccc3)COC23CCC(C)CC3)c1 (stereo not given),i
Cc1cnc(CNCC2(O)CNCCOC2)cn1 (stereo not given),-13%
Cc1nc(C2CCCN(C(=O)C3(C(N)=O)CC3)C2)cc(N2CCCC2)n1 (stereo not given),1%
SMILES,Pf Dd2 growth
CN1CCN(c2nc3c(c(=O)[nH]2)CCN(Cc2ccc4cc[nH]c4c2)CC3)CC1,i[5.79 µM]
CN1CC(=O)N(C2CCCC2)Cc2c(NC3CC3)ncnc21,-7%
COc1ccc(CN2CC(Oc3ccc4c(c3)OCO4)C2)cc1,-2%
O=C(Nc1nccs1)c1ccc2c(c1)OCCN(c1cccc(OC(F)(F)F)c1)C2,-8%[44.1 µM]
COc1ccc(-c2nc(C)nc3c2CCN(C(=O)c2ccc(C)cc2)CC3)cc1,-19%
COc1ccc(-c2noc(CN3CCCCC3c3cccc(F)c3)n2)c(OC)c1OC (stereo not given),-19%
COc1cccc(N2C(=O)NC(=NC3CCCC3)C23CCCN(C(=O)c2ccc(C)cc2)C3)c1 (stereo not given),20%
CCOc1ccccc1NC(=O)N1CCCC(c2noc(COC)n2)C1 (stereo not given),5%
COc1cc2c(cc1OC)C(COc1ccc3c(C)cc(=O)oc3c1)N(C(=O)c1ccc(C)c(C)c1)CC2 (stereo not given),5µM*
CCN(CC)CCNC(=O)c1cc(-c2ccc(Br)s2)nc2ccccc12,11µM*
CN(C)CCCOCC1(C)COc2ccc(C(=O)Nc3ccc(F)c(Cl)c3)cc2N1 (stereo not given),-21%[44.1 µM]
COc1ccc([S+](=O)([O-])N2CCC(N3CCOCC3=O)CC2)cc1,13%
COCCN1CC2(CCCN(C(=O)c3cc(-c4ccsc4)n[nH]3)C2)CCC1=O (stereo not given),-18%
Cc1ccc(CNS(=O)(=O)c2ccc3c(c2)CN(C(=O)c2cccnc2)CC3)o1,-6%
COc1ccccc1CNC(=O)C1(CCO)CCN(Cc2ccccc2)C1 (stereo not given),i
Cc1cccc(NC(=O)CSc2nc3c([nH]c4ccccc43)c(=O)n2-c2ccc(F)cc2)c1C,4.5µM*
CC(C)CCC1=NC2(CCN(C(=O)C3CC34CCCC4)CC2)C(=O)N1 (stereo not given),-22%
COc1ccccc1Oc1c(CCC(=O)NCC2CCCO2)c(C)nn1-c1ccc(F)cc1 (stereo not given),i
O=C1NCCCCCCN(Cc2ccncc2)[C@@H]2CN(C3CCC3)CC[C@H]12,13%
CCOC(=O)c1cnc2c(ccc3ccccc32)c1Nc1ccc(OCC)cc1,18%
